Source: PubChem BioAssay
A number with no mark means an inactive call. Calls of active or inactive are those of the source.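 Rule for the calls, unless noted: active = mean inhibition over 43.08%, the solvent-only control mean plus 3 SD; inactive = the rest.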

What was measured:
[1] = biological target: Nuclear receptor coactivator 3 (Homo sapiens) (UniProt Q9Y6Q9); test: NCOA3 GAL4-fusion reporter inhibition – cell-based, luminescence, quadruplicate, confirmation (AID 588792); details: HEK293 GAL4-SRC3 luciferase reporter, at 3.6 µM, stronger effect = higher value;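 note: 0% = DMSO treated cells and 100% = gossypol at 36 µM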
Chain of Nuclear receptor coactivator 3 (Homo sapiens) (Q9Y6Q9 whole entry, looked up, the tested form may be a part): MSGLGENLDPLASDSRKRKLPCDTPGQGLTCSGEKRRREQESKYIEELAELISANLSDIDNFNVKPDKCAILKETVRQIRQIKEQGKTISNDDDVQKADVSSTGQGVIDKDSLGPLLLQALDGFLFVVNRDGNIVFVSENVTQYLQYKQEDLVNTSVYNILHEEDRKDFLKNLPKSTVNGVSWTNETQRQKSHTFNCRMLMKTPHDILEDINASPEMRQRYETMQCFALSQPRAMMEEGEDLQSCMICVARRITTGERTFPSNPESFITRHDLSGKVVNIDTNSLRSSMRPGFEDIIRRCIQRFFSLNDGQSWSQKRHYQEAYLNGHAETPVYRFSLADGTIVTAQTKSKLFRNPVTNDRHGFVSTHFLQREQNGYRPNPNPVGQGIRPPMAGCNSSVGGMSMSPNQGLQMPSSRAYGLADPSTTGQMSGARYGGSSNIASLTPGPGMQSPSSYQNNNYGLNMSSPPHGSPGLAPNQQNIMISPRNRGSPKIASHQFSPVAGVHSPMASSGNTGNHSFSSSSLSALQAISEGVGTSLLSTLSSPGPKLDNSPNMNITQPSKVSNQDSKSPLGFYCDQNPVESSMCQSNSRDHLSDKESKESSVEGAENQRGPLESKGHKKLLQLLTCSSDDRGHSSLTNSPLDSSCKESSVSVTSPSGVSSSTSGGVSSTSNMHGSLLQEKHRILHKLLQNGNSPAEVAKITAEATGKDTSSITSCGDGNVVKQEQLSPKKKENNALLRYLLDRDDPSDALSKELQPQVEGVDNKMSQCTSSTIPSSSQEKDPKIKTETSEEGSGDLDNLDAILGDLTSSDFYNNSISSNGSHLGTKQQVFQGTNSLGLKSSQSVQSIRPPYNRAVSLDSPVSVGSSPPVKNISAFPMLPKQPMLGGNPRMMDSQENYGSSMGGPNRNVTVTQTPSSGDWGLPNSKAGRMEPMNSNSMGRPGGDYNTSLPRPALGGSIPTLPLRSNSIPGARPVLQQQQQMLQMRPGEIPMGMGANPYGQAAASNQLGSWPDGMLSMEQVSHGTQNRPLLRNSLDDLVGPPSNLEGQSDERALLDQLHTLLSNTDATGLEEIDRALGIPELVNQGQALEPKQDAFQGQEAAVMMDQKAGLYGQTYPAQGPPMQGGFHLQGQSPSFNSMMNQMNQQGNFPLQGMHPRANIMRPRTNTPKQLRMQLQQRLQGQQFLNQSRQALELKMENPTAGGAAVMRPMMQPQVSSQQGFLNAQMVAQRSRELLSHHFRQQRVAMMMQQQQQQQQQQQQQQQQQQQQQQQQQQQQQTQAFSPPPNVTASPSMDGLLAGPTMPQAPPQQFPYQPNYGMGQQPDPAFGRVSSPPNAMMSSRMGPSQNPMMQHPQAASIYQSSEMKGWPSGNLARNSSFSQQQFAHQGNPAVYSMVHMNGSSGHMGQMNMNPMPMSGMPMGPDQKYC

[2] = test system: transactivating tegument protein VP16 (Human herpesvirus 1), Gal4-VP16 luciferase reporter; test: repression of VP16-driven luciferase reporter – cell-based, luminescence, high throughput, counter-screen for SRC3 inhibitor project (AID 588794; in the data active = inhibition above about 30%); details: mammalian cells, at 3.6 µM, stronger effect = higher value
[3] = biological target: Nuclear receptor coactivator 1 (Homo sapiens) (UniProt Q15788); test: NCOA1 GAL4-fusion reporter inhibition – cell-based, luminescence, quadruplicate, confirmation (AID 588820;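 active = mean inhibition above 46.68%, the untreated control wells mean plus 3 SD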;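 note: 0% = DMSO wells and 100% = gossypol 36 µM treated wells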); details: HEK293 GAL4-SRC1 luciferase reporter, at 3.6 µM, stronger effect = higher value
Chain of Nuclear receptor coactivator 1 (Homo sapiens) (Q15788 whole entry, looked up, the tested form may be a part): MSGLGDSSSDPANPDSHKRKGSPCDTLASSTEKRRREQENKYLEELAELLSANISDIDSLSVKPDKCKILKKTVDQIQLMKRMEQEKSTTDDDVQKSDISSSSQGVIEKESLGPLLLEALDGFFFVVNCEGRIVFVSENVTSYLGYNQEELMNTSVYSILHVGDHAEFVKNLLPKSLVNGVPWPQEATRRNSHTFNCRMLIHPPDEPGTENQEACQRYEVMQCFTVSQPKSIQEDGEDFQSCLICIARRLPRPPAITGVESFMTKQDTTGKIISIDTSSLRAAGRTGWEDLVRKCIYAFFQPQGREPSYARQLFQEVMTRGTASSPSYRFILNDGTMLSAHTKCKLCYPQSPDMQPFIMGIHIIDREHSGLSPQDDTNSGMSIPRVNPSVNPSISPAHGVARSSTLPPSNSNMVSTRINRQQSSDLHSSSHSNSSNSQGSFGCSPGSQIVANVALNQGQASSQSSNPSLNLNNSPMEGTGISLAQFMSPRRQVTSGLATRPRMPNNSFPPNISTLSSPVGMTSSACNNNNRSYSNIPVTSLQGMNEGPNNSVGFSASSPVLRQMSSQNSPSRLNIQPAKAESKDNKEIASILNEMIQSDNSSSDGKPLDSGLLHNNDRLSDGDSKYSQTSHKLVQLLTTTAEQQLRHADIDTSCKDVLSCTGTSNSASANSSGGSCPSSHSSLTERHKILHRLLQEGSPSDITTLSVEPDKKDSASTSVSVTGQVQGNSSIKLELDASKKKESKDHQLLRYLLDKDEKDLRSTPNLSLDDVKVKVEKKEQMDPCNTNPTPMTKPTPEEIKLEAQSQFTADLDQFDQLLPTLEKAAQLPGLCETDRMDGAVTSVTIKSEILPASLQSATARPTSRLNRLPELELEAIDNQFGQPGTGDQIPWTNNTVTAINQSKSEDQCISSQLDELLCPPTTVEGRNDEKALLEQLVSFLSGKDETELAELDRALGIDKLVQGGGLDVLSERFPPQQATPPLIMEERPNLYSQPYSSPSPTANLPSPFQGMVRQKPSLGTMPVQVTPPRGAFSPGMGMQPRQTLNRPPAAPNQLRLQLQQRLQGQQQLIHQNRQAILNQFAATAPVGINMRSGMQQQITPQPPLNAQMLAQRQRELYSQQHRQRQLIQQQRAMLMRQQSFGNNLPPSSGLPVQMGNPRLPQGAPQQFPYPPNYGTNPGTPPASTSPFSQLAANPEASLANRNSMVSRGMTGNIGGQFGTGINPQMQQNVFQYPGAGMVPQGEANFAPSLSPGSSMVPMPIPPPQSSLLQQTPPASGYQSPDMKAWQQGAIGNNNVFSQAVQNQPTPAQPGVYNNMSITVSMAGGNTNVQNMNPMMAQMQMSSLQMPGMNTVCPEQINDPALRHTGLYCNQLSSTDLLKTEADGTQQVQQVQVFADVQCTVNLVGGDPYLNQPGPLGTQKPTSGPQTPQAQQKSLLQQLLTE

[4] = repression of VP16-driven luciferase reporter – cell-based, luminescence, high throughput, counter-screen for SRC1 inhibitor project (AID 588824; in the data active = inhibition above about 25%); details: cell-based VP16 transactivation luciferase luminescence; at 3.6 µM; stronger effect = higher value
[5] = test system: transactivating tegument protein VP16 (Human herpesvirus 1); test: compounds suppressing VP16-driven luciferase signal – cell-based, luminescence, single concentration, counter-screen for SRC2 inhibitor project (AID 652007; in the data active = inhibition above about 36%); details: cell-based VP16 transactivation luciferase reporter, at 8.9 µM, stronger effect = higher value
[6] = biological target: Nuclear receptor coactivator 2 (Homo sapiens) (UniProt Q15596); test: inhibition of GAL4-SRC2 driven luciferase expression – cell-based, luminescence, HEK293, triplicate, confirmation (AID 652008;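 active = mean inhibition above 46.5%, the solvent-only control mean plus 3 SD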;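 note: 0% = DMSO-treated cells and 100% = Gossypol at 36 µM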); details: HEK293 GAL4-SRC2 luciferase reporter, at 8.9 µM, stronger effect = higher value
Chain of Nuclear receptor coactivator 2 (Homo sapiens) (Q15596 whole entry, looked up, the tested form may be a part): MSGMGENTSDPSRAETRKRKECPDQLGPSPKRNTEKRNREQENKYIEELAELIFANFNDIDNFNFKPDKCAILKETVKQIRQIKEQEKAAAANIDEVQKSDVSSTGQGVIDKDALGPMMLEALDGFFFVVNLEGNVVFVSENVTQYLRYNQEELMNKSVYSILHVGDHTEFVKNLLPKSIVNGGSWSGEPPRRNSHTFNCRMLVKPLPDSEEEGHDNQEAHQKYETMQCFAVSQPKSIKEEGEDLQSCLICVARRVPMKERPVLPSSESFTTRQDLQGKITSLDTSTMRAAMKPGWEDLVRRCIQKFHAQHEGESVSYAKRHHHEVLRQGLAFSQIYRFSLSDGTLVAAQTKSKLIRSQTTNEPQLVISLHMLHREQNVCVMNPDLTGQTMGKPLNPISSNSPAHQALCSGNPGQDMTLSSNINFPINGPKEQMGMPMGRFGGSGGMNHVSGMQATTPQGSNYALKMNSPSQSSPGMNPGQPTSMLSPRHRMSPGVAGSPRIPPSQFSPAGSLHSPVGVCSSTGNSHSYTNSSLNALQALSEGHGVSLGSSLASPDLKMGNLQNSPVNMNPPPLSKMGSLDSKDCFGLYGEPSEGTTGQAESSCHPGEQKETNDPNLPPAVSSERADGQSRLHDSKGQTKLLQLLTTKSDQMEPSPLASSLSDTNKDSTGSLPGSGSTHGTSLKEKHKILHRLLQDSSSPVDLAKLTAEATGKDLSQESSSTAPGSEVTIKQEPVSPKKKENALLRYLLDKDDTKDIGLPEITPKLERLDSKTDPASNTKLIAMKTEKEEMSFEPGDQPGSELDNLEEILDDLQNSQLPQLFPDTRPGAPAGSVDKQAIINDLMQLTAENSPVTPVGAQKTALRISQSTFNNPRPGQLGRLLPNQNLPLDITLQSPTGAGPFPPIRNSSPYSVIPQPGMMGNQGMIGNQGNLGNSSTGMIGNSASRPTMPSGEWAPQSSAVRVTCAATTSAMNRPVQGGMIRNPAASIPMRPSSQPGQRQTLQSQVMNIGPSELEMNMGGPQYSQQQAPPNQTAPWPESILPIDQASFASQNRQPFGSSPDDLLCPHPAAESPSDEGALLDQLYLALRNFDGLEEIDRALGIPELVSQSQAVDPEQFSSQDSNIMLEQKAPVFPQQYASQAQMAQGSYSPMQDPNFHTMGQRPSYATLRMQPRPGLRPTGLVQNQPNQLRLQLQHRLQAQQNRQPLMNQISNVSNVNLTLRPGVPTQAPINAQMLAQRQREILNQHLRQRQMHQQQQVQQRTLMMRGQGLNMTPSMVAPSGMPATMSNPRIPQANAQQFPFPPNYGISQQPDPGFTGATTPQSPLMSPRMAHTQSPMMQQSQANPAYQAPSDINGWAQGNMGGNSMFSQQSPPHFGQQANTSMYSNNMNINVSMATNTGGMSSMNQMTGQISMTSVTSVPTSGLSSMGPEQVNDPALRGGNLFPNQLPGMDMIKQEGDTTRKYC

| SMILES | inhibition [1] | inhibition [2] | inhibition [3] | inhibition [4] | inhibition [5] | inhibition [6] |
| --- | --- | --- | --- | --- | --- | --- |
| Cc1nnc(-c2ccccc2)c(=O)n1/N=C/c1c(O)ccc2ccccc12 | 40.6% | 55% (active) | 57% (active) | 62.6% (active) | -12.9% | 23.1% |
| C=CCn1c(C)cc(C(=O)COc2ccc(C)nc2[N+](=O)[O-])c1C | 33.7% | -8.11% | 9.64% | -12.6% | -4.94% | 65.9% (active) |
| O=C1NC(=S)N/C1=C/c1cccnc1 | 39.1% | 32% (active) | 44.9% | 31.8% (active) | -3.45% | 43.8% |
| Cc1cccc(Nc2ncnc3ccc(Br)cc23)c1 | 38.9% | 32.6% (active) | 32.8% | 25.8% (active) | 0.23% | 29.7% |
| CC(=O)c1ccc(-n2c(C)c(C(C)=O)c3cc(O)ccc32)cc1 | 63% (active) | 45.6% (active) | 45.9% | 46.7% (active) | 2.74% | 54.7% (active) |
| COc1ccc(-c2cc(=O)oc3cc(OC(=O)C4CCCCC4)c(Cl)cc23)cc1 | 59.4% (active) | 38.7% (active) | 56% (active) | 41.2% (active) | -4.78% | 37.4% |
| O=C(CCl)N(C1CCCC1)C1CCS(=O)(=O)C1 (centres undefined) | 71.6% (active) | 42.4% (active) | 58.3% (active) | 38.2% (active) | 30.6% | 63.6% (active) |
| CCc1ccn2cc(-c3cc(-c4ccccc4)no3)nc2c1 | 2.16% | 7.18% | -92.4% | -4.46% | 36.5% (active) | 61.6% (active) |
| CC(C)(C)c1ccc(C(=O)NCCOc2ccccc2F)cc1 | 10.1% | -2.97% | -61% | -47.6% | -20.4% | 47.8% (active) |
| C=CC[n+]1c(-c2ccc(C)cc2)csc1Nc1ccc(NC(C)=O)cc1 | 29.6% | -12.8% | 4.13% | -3.13% | 62.2% (active) | 86.8% (active) |
| COc1ccc2[nH]c(=O)c3c(c2c1)OC(C)(C)C=C3 | 77.6% (active) | 41.7% (active) | 69.9% (active) | 44% (active) | 9.64% | 51.3% (active) |
| CCCC(=O)NC(c1ccc(Cl)cc1Cl)c1ccc2cccnc2c1O (centres undefined) | 34.5% | 28.6% | 45.7% | 48% (active) | 0.83% | 17.2% |
| Cn1cc(C(=O)N/N=C/c2c(O)ccc3ccccc23)ccc1=O | 52.8% (active) | 42.4% (active) | 49.5% (active) | 44% (active) | -10.3% | 26.8% |
| CCc1c(C)nc2ccc(Br)cc2c1SCCC#N | 58.4% (active) | 44.3% (active) | 66.9% (active) | 33.5% (active) | 9.39% | 34.7% |
| COCCn1c(C)cc(C(=O)COC(=O)c2cccc(O)c2)c1C | 2.54% | 0.92% | -62.8% | -32.7% | 37.3% (active) | 51.1% (active) |
| COc1ccc(-c2cc3nc(C)n(N)c(=O)c3s2)cc1 | 57.6% (active) | 41.7% (active) | 19.4% | 39.4% (active) | 72% (active) | 83.8% (active) |
| c1cc2c(cc1C1=NNC(=NC3CC3)SC1)OCCO2 | 52.8% (active) | 46.4% (active) | 15.5% | 38% (active) | 59.7% (active) | 79.5% (active) |
| Cc1c(C(C)NC(=O)c2cc(COc3cccc4cnccc34)on2)cnn1C (centres undefined) | 32.4% | 40.4% (active) | 38.3% | 33.8% (active) | 7.45% | 46.9% (active) |
| Cc1cc(C(=O)COC(=O)c2cccnc2Cl)c(C)n1CC1CCCO1 (centres undefined) | 19.6% | 27.6% | -18.2% | -20.1% | 6.65% | 56.6% (active) |
